Consider six sequences from publication PMC11006913.

Assay in all cases: PBM; 200 nM protein, PBS
Holding throughout (details): dsDNA, one strand shown

The target of assay [1] is HOXB4 (Homo sapiens, UniProt P17483 148-234).
The target in assay [2] is HOXA4 (Homo sapiens, UniProt Q00056 201-287, W262R).
Assay [3] addresses ALX4 (Homo sapiens, UniProt Q9H161 200-286).
Assay [4] addresses PRRX1 (Homo sapiens, UniProt P54821 80-166, F113S).
The target in assay [5] is HOXA4 (Homo sapiens, UniProt Q00056 201-287, R217L).
Chain of HOXA4 (Homo sapiens, UniProt Q00056 201-287, R217L) (Q00056 201-287 R217L): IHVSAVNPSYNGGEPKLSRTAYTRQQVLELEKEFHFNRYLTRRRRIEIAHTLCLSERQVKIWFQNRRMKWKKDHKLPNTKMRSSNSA
For assay [6], the target named is HOXB4 (Homo sapiens, UniProt P17483 148-234, V174I).
Chain of HOXB4 (Homo sapiens, UniProt P17483 148-234, V174I) (P17483 148-234 V174I): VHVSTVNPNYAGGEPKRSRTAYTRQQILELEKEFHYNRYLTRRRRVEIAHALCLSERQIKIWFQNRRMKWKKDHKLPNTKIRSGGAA
In assay [7] the target is T1, PAX4 (Homo sapiens, UniProt O43316 9-242, R200Q).
T1 sequence: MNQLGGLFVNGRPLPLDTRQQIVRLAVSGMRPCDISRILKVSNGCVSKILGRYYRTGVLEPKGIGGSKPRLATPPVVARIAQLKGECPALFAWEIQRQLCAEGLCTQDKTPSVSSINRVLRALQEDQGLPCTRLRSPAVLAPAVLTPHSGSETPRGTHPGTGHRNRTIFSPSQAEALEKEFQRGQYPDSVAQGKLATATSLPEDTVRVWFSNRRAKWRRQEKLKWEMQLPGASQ

Assay [8] concerns the target HOXA4 (Homo sapiens, UniProt Q00056 201-287).
Assay [9] concerns the target MSX2 (Homo sapiens, UniProt P35548 130-214).
Assay [10] concerns the target T2, PAX4 (Homo sapiens, UniProt O43316 9-242, F177Y).
T2 sequence: T1 sequence with F169Y, Q192R

In assay [11] the target is MSX2 (Homo sapiens, UniProt P35548 130-214, F161Y).
Chain of MSX2 (Homo sapiens, UniProt P35548 130-214, F161Y) (P35548 130-214 F161Y): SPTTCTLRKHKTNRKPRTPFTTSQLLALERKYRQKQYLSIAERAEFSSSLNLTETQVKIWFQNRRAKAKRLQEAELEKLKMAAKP
In assay [12] the target is HOXA4 (Homo sapiens, UniProt Q00056 201-287, W262F).
Chain of HOXA4 (Homo sapiens, UniProt Q00056 201-287, W262F) (Q00056 201-287 W262F): as the sequence (Q00056 201-287 R217L) above, with L17R, W62F counted along it
The target of assay [13] is PRRX1 (Homo sapiens, UniProt P54821 80-166).
Chain of PRRX1 (Homo sapiens, UniProt P54821 80-166) (P54821 80-166): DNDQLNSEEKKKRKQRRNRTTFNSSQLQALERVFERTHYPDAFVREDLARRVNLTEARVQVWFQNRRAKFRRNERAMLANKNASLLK
For assay [14], the target named is T3, VENTX (Homo sapiens, UniProt O95231 78-163, R121Q).
T3 sequence: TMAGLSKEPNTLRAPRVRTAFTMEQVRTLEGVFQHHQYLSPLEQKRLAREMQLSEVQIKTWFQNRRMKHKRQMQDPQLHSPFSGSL

In assay [15] the target is T4, VENTX (Homo sapiens, UniProt O95231 78-163, Y115F).
T4 sequence: T3 sequence with Y38F, Q44R

Assay [16] deals with HOXA2 (Homo sapiens, UniProt O43364 129-215, R185T).
Chain of HOXA2 (O43364 129-215 R185T): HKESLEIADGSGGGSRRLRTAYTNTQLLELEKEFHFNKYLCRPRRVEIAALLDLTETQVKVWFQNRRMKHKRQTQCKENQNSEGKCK
Assay [17] deals with VAX1 (Homo sapiens, UniProt Q5SQQ9 86-172, T142I).
Chain of VAX1 (Homo sapiens, UniProt Q5SQQ9 86-172, T142I) (Q5SQQ9 86-172 T142I): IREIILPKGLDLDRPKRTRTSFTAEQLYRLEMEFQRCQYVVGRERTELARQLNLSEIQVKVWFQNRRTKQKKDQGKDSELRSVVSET
Assay [18] deals with VAX1 (Homo sapiens, UniProt Q5SQQ9 86-172, K157R).
Chain of VAX1 (Homo sapiens, UniProt Q5SQQ9 86-172, K157R) (Q5SQQ9 86-172 K157R): as the sequence (Q5SQQ9 86-172 T142I) above, with I57T, K72R counted along it

Numbering of substitutions follows the chain as printed.

Chain of ALX4 (Q9H161 200-286): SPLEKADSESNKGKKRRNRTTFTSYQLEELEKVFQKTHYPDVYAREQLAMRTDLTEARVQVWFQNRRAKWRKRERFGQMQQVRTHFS
Chain of PRRX1 (Homo sapiens, UniProt P54821 80-166, F113S) (P54821 80-166 F113S): as the sequence (P54821 80-166) above, with F34S counted along it
Chain of HOXA4 (Homo sapiens, UniProt Q00056 201-287, W262R) (Q00056 201-287 W262R): as the sequence (Q00056 201-287 R217L) above, with L17R, W62R counted along it
Chain of MSX2 (Homo sapiens, UniProt P35548 130-214) (P35548 130-214): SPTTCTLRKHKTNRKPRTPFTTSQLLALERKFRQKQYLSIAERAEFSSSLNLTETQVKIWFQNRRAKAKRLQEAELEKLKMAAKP
Chain of HOXB4 (Homo sapiens, UniProt P17483 148-234) (P17483 148-234): as the sequence (P17483 148-234 V174I) above, with I27V counted along it
Chain of HOXA4 (Homo sapiens, UniProt Q00056 201-287) (Q00056 201-287): as the sequence (Q00056 201-287 R217L) above, with L17R counted along it

Consider ATAATTGA, for which the binding signal is 13 upbm affinity estimate (log intensity, higher = more binding, comparable within an allelic series) in assay [1]; 10.6 upbm affinity estimate (log intensity, higher = more binding, comparable within an allelic series) in assay [2]; 14 upbm affinity estimate (log intensity, higher = more binding, comparable within an allelic series) in assay [3]; 11.5 upbm affinity estimate (log intensity, higher = more binding, comparable within an allelic series) in assay [4]; 12 upbm affinity estimate (log intensity, higher = more binding, comparable within an allelic series) in [5]; 13.7 upbm affinity estimate (log intensity, higher = more binding, comparable within an allelic series) in assay [6]. For the same sequence, the binding signal was 11.9 upbm affinity estimate (log intensity, higher = more binding, comparable within an allelic series) in [7]; 13.7 upbm affinity estimate (log intensity, higher = more binding, comparable within an allelic series) in [8]; 13.8 upbm affinity estimate (log intensity, higher = more binding, comparable within an allelic series) in assay [9]; 11 upbm affinity estimate (log intensity, higher = more binding, comparable within an allelic series) in assay [10]; 13.5 upbm affinity estimate (log intensity, higher = more binding, comparable within an allelic series) in assay [11]; 11.3 upbm affinity estimate (log intensity, higher = more binding, comparable within an allelic series) in assay [12]. Moreover, the binding signal in [13] is 13.5 upbm affinity estimate (log intensity, higher = more binding, comparable within an allelic series).

With CAATTAAA, the binding signal was 11.7 upbm affinity estimate (log intensity, higher = more binding, comparable within an allelic series) in assay [14]; 10.5 upbm affinity estimate (log intensity, higher = more binding, comparable within an allelic series) in assay [2]; 14 upbm affinity estimate (log intensity, higher = more binding, comparable within an allelic series) in assay [3]; 11.2 upbm affinity estimate (log intensity, higher = more binding, comparable within an allelic series) in assay [4]; 11.4 upbm affinity estimate (log intensity, higher = more binding, comparable within an allelic series) in assay [15]; 12.6 upbm affinity estimate (log intensity, higher = more binding, comparable within an allelic series) in assay [16]. Besides, the binding signal in [5] was 12.1 upbm affinity estimate (log intensity, higher = more binding, comparable within an allelic series); in [8] it was 13.6 upbm affinity estimate (log intensity, higher = more binding, comparable within an allelic series); in assay [9] it was 14 upbm affinity estimate (log intensity, higher = more binding, comparable within an allelic series); in [11], 13.7 upbm affinity estimate (log intensity, higher = more binding, comparable within an allelic series); in assay [17] it was 12.7 upbm affinity estimate (log intensity, higher = more binding, comparable within an allelic series); in assay [12], 11.3 upbm affinity estimate (log intensity, higher = more binding, comparable within an allelic series). For the same sequence, the binding signal is 13.3 upbm affinity estimate (log intensity, higher = more binding, comparable within an allelic series) in assay [13] and 12.8 upbm affinity estimate (log intensity, higher = more binding, comparable within an allelic series) in assay [18].

With GCAAGGGC, the binding signal in assay [1] was 7.23 upbm affinity estimate (log intensity, higher = more binding, comparable within an allelic series); in [2] it was 9.8 upbm affinity estimate (log intensity, higher = more binding, comparable within an allelic series); in assay [5], 9.73 upbm affinity estimate (log intensity, higher = more binding, comparable within an allelic series); in [6], 7.22 upbm affinity estimate (log intensity, higher = more binding, comparable within an allelic series); in [8], 9.73 upbm affinity estimate (log intensity, higher = more binding, comparable within an allelic series); in [12], 9.87 upbm affinity estimate (log intensity, higher = more binding, comparable within an allelic series).

Take CCCTACGG: the binding signal in assay [1] was 7.88 upbm affinity estimate (log intensity, higher = more binding, comparable within an allelic series); in [14] it was 8.13 upbm affinity estimate (log intensity, higher = more binding, comparable within an allelic series); in assay [2], 9.76 upbm affinity estimate (log intensity, higher = more binding, comparable within an allelic series); in assay [15], 8.13 upbm affinity estimate (log intensity, higher = more binding, comparable within an allelic series); in [5], 9.8 upbm affinity estimate (log intensity, higher = more binding, comparable within an allelic series); in assay [6], 7.93 upbm affinity estimate (log intensity, higher = more binding, comparable within an allelic series). The binding signal in assay [8] was 9.86 upbm affinity estimate (log intensity, higher = more binding, comparable within an allelic series); in assay [12], 9.84 upbm affinity estimate (log intensity, higher = more binding, comparable within an allelic series).

For the sequence ACAATTAA, the binding signal is 13 upbm affinity estimate (log intensity, higher = more binding, comparable within an allelic series) in [1]; 11.7 upbm affinity estimate (log intensity, higher = more binding, comparable within an allelic series) in assay [14]; 10.5 upbm affinity estimate (log intensity, higher = more binding, comparable within an allelic series) in assay [2]; 13.7 upbm affinity estimate (log intensity, higher = more binding, comparable within an allelic series) in [3]; 11.2 upbm affinity estimate (log intensity, higher = more binding, comparable within an allelic series) in assay [4]; 11.5 upbm affinity estimate (log intensity, higher = more binding, comparable within an allelic series) in assay [15]. In addition, the binding signal in assay [16] is 12.6 upbm affinity estimate (log intensity, higher = more binding, comparable within an allelic series); in assay [5] it was 12 upbm affinity estimate (log intensity, higher = more binding, comparable within an allelic series); in assay [6], 13.7 upbm affinity estimate (log intensity, higher = more binding, comparable within an allelic series); in assay [7], 11.8 upbm affinity estimate (log intensity, higher = more binding, comparable within an allelic series); in assay [8], 13.8 upbm affinity estimate (log intensity, higher = more binding, comparable within an allelic series); in [9], 13.7 upbm affinity estimate (log intensity, higher = more binding, comparable within an allelic series). The binding signal in assay [11] was 13.4 upbm affinity estimate (log intensity, higher = more binding, comparable within an allelic series); in [17], 12.5 upbm affinity estimate (log intensity, higher = more binding, comparable within an allelic series); in assay [12], 11.5 upbm affinity estimate (log intensity, higher = more binding, comparable within an allelic series); in assay [13] it was 13.3 upbm affinity estimate (log intensity, higher = more binding, comparable within an allelic series); in assay [18] it was 12.3 upbm affinity estimate (log intensity, higher = more binding, comparable within an allelic series).

As to CTCAATTA, the binding signal was 13.1 upbm affinity estimate (log intensity, higher = more binding, comparable within an allelic series) in assay [1]; 10.4 upbm affinity estimate (log intensity, higher = more binding, comparable within an allelic series) in assay [2]; 13.9 upbm affinity estimate (log intensity, higher = more binding, comparable within an allelic series) in assay [3]; 11.2 upbm affinity estimate (log intensity, higher = more binding, comparable within an allelic series) in assay [4]; 12.6 upbm affinity estimate (log intensity, higher = more binding, comparable within an allelic series) in assay [16]; 12 upbm affinity estimate (log intensity, higher = more binding, comparable within an allelic series) in [5]. Further, the binding signal in [6] was 13.8 upbm affinity estimate (log intensity, higher = more binding, comparable within an allelic series); in assay [8] it was 13.6 upbm affinity estimate (log intensity, higher = more binding, comparable within an allelic series); in [9], 13.9 upbm affinity estimate (log intensity, higher = more binding, comparable within an allelic series); in assay [11], 13.5 upbm affinity estimate (log intensity, higher = more binding, comparable within an allelic series); in [17] it was 12.8 upbm affinity estimate (log intensity, higher = more binding, comparable within an allelic series); in [12], 11.4 upbm affinity estimate (log intensity, higher = more binding, comparable within an allelic series). Also, the binding signal in assay [13] was 13.4 upbm affinity estimate (log intensity, higher = more binding, comparable within an allelic series); in assay [18], 12.9 upbm affinity estimate (log intensity, higher = more binding, comparable within an allelic series).
